Type in all cases: functional
Assay [1] concerns the target Solute carrier family 2, facilitated glucose transporter member 1 (Homo sapiens) (UniProt P11166). The assay is described as follows: ST_JUDE_LEISH: Cytotoxicity at 2uM final concentration against transgenic Leishmania Mexicana promastigotes LmGLUT1 that are glucose transport deficient and complemented with the human glucose transporter GLUT1. Activity is measured by DNA content using SYBR green in vitro.

Assay [2] has as its target Hexose transporter 1 (Plasmodium falciparum) (UniProt O97467). Description: ST_JUDE_LEISH: Cytotoxicity at 2uM final concentration against transgenic Leishmania Mexicana promastigotes LmPfHT that are glucose transport deficient and complemented with the Plasmodium falciparum hexose transporter. Activity is measured by DNA content using SYBR green in vitro.
For assay [3], the target named is Glucose transporter (Leishmania mexicana) (UniProt O61059). Description: ST_JUDE_LEISH: Cytotoxicity at 2uM final concentration against transgenic Leishmania Mexicana promastigotes LmGT2 that are glucose transport deficient and complemented with the L. Mexicana glucose transporter 2. Activity is measured by DNA content using SYBR green in vitro.

Chain of Solute carrier family 2, facilitated glucose transporter member 1 (Homo sapiens) (P11166 whole entry): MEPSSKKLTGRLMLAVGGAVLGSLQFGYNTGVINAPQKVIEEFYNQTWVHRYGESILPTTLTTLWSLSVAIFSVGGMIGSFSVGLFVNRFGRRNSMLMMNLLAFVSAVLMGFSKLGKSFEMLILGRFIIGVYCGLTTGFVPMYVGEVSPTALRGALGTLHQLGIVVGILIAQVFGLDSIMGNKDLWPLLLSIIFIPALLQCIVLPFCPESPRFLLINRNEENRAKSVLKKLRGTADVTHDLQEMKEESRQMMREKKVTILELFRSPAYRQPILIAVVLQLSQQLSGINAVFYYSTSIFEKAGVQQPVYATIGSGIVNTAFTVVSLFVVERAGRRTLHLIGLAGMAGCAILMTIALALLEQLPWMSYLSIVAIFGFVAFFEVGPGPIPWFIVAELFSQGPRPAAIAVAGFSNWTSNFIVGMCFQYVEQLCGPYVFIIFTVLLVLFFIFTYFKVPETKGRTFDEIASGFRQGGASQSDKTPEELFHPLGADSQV

Usually inhibition stands for the relative decrease from the control value, in per cent. For the molecule `Cc1cc(NCCC(=O)NCCOc2ccccc2)nc(NCCc2ccc(F)cc2)n1`, the inhibition in assay [1] is 2.06%; in assay [2], 0.98%; in assay [3] it was -2.75%.

Regarding `CCC(CC)NCc1c(O)ccc2c(CNC(CC)CC)c(O)ccc12`, the inhibition in assay [1] is -1.88%; in assay [2], -0.71%; in assay [3], -1.57%.

Consider `C[C@H](NC(=O)c1c(CN2CCC(N3CCCCC3)CC2)c(-c2ccccc2)nc2cc(O)ccc12)C1CCCCC1`, for which the inhibition in assay [1] amounted to 4.25%; in assay [2] it was 4.06%; in assay [3], 3.03%.

For the molecule `O=C1OC2(CN1CC1CCN(Cc3ccc(-n4ccnc4)cc3)C1)c1ccccc1-c1ccccc12` (stereo not drawn), the figures for the inhibition in assay [1], in assay [2] and in assay [3] were 4.6%, 5.24% and 2.86%, respectively.

Consider `Cc1cc(Nc2ccccc2)nc(NCCOc2ccccc2)n1`, for which the inhibition is 5.53% in assay [1], 8.42% in assay [2] and 2.95% in assay [3].

With `O=C(Nc1cccc(CN2CCCN(Cc3cccnc3)CC2)c1)c1ccc(Cl)c(Cl)c1`, the inhibition in assay [1] was determined as 5.01%; in assay [2] it was 4.16%; in assay [3], 5.38%.

Turning to `Oc1ccc2[nH]c(-c3cccs3)nc2c1CN1CCC(N2CCCC2)CC1`, the inhibition amounted to 3.78% in assay [1], 6.78% in assay [2] and 5.89% in assay [3].

Regarding `CCOc1ccc(NC(C)=O)c(O)c1`, the inhibition in assay [1] came out at 5.79%; in assay [2] it was 5.38%; in assay [3], 3.62%.

For `c1ccc(COc2ccc(C3CCCCC3)cc2)nc1`, the inhibition in assay [1] turned out to be 0.38%; in assay [2], 2.32%; in assay [3] it was 2.1%.

As for `O=C(C=Cc1ccc(Cl)c(Cl)c1)NCCCCCN1CCCC(CCCNS(=O)(=O)c2cccc(C(F)(F)F)c2)C1` (stereo not drawn), the inhibition is 0.93% in assay [1], -0.07% in assay [2] and 2.4% in assay [3].

As for `COc1ccc2c(c1)c(C1CCN(CCCCNC(=O)c3ccc(-c4ccc(C(F)(F)F)cc4)cc3)CC1)cn2C(C)C`, the results for the inhibition in assay [1], in assay [2] and in assay [3] were -0.71%, 1.93% and 0.76%, respectively.

As to `O=C(Nc1cccc(CN2CCCN(Cc3ccc(O)cc3)CC2)c1)c1cc(F)cc(F)c1`, the inhibition in assay [1] is 3.19%; in assay [2], 1.64%; in assay [3], -5.2%.

On to `CCCCCCCCNc1c2ccc(Cl)cc2nc2ccc(OC)cc12`, for which the inhibition in assay [1] turned out to be 7.33%; in assay [2], 7.51%; in assay [3], 5.8%.

For the molecule `COc1cc(CC2c3cc(O)c(Cl)cc3CCN2C)c(OC)cc1C` (stereo not drawn), the inhibition in assay [1] amounted to 3.63%; in assay [2], 4.4%; in assay [3], 5.31%.

As to `CC(=O)Nc1csc(-c2cnc(/C=C(\C)C[C@@H]3OC[C@H](C[C@@H]4O[C@H]4[C@@H](C)[C@H](C)O)[C@@H](O)[C@H]3O)o2)c1`, the results for the inhibition in assay [1], in assay [2] and in assay [3] were 3.6%, 4.42% and 2.39%, respectively.

In the case of `NC(=O)C1CCN(Cc2cccc(-c3ccc(-c4nc5cc(C(F)(F)F)ccc5[nH]4)cc3)c2)CC1`, the inhibition in assay [1] was -1.36%; in assay [2], -1.5%; in assay [3] it was -2.94%.

For `CN1Cc2ccc(NS(=O)(=O)c3ccc(-c4ccoc4)cc3)cc2C1`, the inhibition in assay [1] is -2.45%; in assay [2], -1.72%; in assay [3], -3.6%.

Regarding `O=c1ccc2ccc(F)c3c2n1CC3CN1CCC(NCc2cccc(-c3ccccc3F)c2)CC1` (stereo not drawn), the inhibition is 19.1% in assay [1], 22.3% in assay [2] and 11.4% in assay [3].

On to `COc1ccc(CNC2CCN(C)CC2)cc1-c1ccc(S(=O)(=O)NCCc2ccccn2)c(C)c1`, for which the inhibition was determined as 4.11% in assay [1], 1.98% in assay [2] and 1.53% in assay [3].

Take `O=C(Nc1ccc2ccccc2c1)c1ccc(CN2CCC(Cc3ccccc3)CC2)cc1`: the inhibition in assay [1] was -2.67%; in assay [2] it was -3.63%; in assay [3], 7.65%.

As for `CCCc1cc(C(=O)N[C@@H](Cc2ccccc2)[C@H](O)CNC(C)(C)c2cccc(OC)c2)c(F)c(N2CCCC2=O)c1`, the results for the inhibition in assay [1], in assay [2] and in assay [3] were 9.67%, 7.94% and 9.99%, respectively.

For the molecule `O=c1nc(NCCCCCN2CCC(c3c[nH]c4ccccc34)CC2)[nH]cc1Cc1ccc(Cl)c(Cl)c1`, the results for the inhibition in assay [1], in assay [2] and in assay [3] were 2.65%, 2.12% and 2.08%, respectively.

Take `COc1cc(F)c2ncc(Cl)c([C@H](O)CN3CCC(NCc4cc5c(cn4)OCCO5)CC3)c2c1`: the inhibition worked out at 7.62% in assay [1], 7.47% in assay [2] and 2.15% in assay [3].

For `COc1cc2nc(N3CCC(CNC(=O)c4ccc(-c5cccc(C#N)c5)cc4)CC3)nc(N)c2cc1OC`, the inhibition in assay [1] is 3.6%; in assay [2] it was 2.28%; in assay [3], 2.21%.

With `Cc1ccc(NC(=O)c2ccc(CN3CCCN(CC4CCCCC4)CC3)cc2)cc1F`, the inhibition in assay [1] was found to be 8.8%; in assay [2] it was 6.75%; in assay [3] it was 11.2%.

Regarding `CN(CCN)Cc1ccc(-c2ccc(-c3nc4cc(F)ccc4[nH]3)s2)cc1`, the inhibition was -0.54% in assay [1], 0.42% in assay [2] and -1.71% in assay [3].

Consider `COc1ccc(C2CC(=O)C3=C(C2)NC(C)=C(C(=O)OC2CCCC2)C3c2cccc(O)c2)cc1` (stereo not drawn), for which the inhibition in assay [1] was 0.09%; in assay [2] it was 0.95%; in assay [3] it was -0.53%.

Turning to `COc1cc(C)nc2ccc(NC(=O)Nc3ccc4nc(C)cc(OC)c4c3)cc12`, the inhibition stood at 8.47% in assay [1], 6.65% in assay [2] and 8.59% in assay [3].

`CC(C)CCN(Cc1cncn1Cc1cccc(C(F)(F)F)c1)C(=O)c1cncc(-c2ccccc2)c1`: the inhibition in assay [1] is 3.6%; in assay [2], 4.72%; in assay [3], 1.28%.

Regarding `COc1ccc(NC(=O)/C=C/c2ccccc2Cl)cc1OCCN1CCC(NCc2cccnc2)CC1`, the inhibition in assay [1] was 3.65%; in assay [2], 2.5%; in assay [3] it was 1.91%.

Take `CC1CN(c2cnn(Cc3ccc(NC(=O)Nc4ccc(-c5ccccc5)cc4)cc3)c(=O)c2Cl)CC(C)N1` (stereo not drawn): the values for the inhibition in assay [1], in assay [2] and in assay [3] were 1.43%, 0.34% and -1.78%, respectively.

For `FC(F)(F)c1ccc2[nH]c(-c3ccc(-c4ccc(CNCc5cnn(-c6ccccc6)n5)cc4)cc3)nc2c1`, the inhibition is 2.68% in assay [1], 0.52% in assay [2] and 0.17% in assay [3].

In the case of `Cc1c(-c2cccc(C(C)(C)NC3CCN(Cc4ccccc4)CC3)c2)cnc(N)c1C`, the inhibition in assay [1] is 2.58%; in assay [2], 0.02%; in assay [3], 2.38%.

For the molecule `O=C(Nc1ccc(-c2nc3ccccc3[nH]2)cc1)c1cncc(Br)c1`, the inhibition in assay [1] is 4.2%; in assay [2] it was 2.44%; in assay [3], 1.81%.

Consider `CC1N=C(N)N=C(N)N1OCc1cccc2ccccc12` (stereo not drawn), for which the inhibition in assay [1] came out at 1.93%; in assay [2], 0.04%; in assay [3] it was 1.84%.

Turning to `O=C(Nc1cccc(-c2nc3ccccc3[nH]2)c1)c1ccc(-c2cccc([N+](=O)[O-])c2)o1`, the inhibition stood at 4.88% in assay [1], 5.59% in assay [2] and 7.27% in assay [3].

For the origin of these results see ChEMBL document CHEMBL3433997, “St. Jude Leishmania screening dataset” (2016).
